Laboratory results from PubChem BioAssay (NCATS).
Inconclusive results are not listed. Activity calls are given as the source filed them. Unless noted, calls come from the whole dose curve; as a rule, active = well fitted curve in the direction sought with a large enough effect; inconclusive = small, poorly fitted or top-dose-only effect, or another doubt; inactive = no such curve, though single readings can be large; an effect the other way counts as inactive or inconclusive.

Tests used:
[1] = AP1 Signaling Pathway (AID 357; active = well fitted curve in either direction with a large enough effect, not every such curve was filed as active;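 note: ME-180 reporter cells stimulated with EGF at its EC50 level; % is set by controls: 0 for no effect and ±100 for the full control effect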)
Outline: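 Beta-lactamase reporter under AP-1 response element, ME-180 background. Stimulus: EC50 EGF. Compound exposure 5 h, 37 °C. Detection: CCF4, 2.5 h RT, 460/530 nm. Values: AC50 from titration.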

[2] = target: Cytochrome P450 1A2 (Homo sapiens) (UniProt P05177); test: p450-cyp1a2 (AID 410; calls by dose curve; note: potency is the fitted concentration of half-maximal effect;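 for activity change, negative = inhibition: -100% = full effect of reference inhibitor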)
Sequence of Cytochrome P450 1A2 (Homo sapiens) (P05177 whole entry, looked up): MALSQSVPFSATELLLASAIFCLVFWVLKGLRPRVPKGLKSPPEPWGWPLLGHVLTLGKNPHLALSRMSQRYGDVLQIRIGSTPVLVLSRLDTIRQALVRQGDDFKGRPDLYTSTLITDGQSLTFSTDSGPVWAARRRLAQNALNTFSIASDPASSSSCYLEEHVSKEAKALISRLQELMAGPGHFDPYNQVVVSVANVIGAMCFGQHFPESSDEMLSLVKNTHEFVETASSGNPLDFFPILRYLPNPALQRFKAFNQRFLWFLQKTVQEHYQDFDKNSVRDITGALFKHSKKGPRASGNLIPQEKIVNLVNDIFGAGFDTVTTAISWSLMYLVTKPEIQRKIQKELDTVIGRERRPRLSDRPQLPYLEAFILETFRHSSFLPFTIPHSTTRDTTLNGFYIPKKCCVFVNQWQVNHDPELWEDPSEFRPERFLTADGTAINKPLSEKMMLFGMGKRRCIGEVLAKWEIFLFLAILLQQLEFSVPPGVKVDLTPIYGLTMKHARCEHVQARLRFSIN
Outline: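 Inhibition was calculated relative to 57 uM furafylline (full inhibition). The reaction used human CYP1A2 at 20nM with Luciferin-ME at its Km, 100uM, driven by an NADPH-regenerating system for 60 min at room temperature.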

[3] = NFAT Signaling Pathway (AID 444; active = well fitted curve in either direction with a large enough effect, not every such curve was filed as active;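 note: carbachol stimulus at about its EC50 of 1 µM final; % is set by controls: 0 for no effect and ±100 for the full control effect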); conditions: Jurkat NFAT-bla M1, carbachol, beta-lactamase ratio, 5 h; at 17.2 µM (top of the series) unless noted
Outline: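 Jurkat cells with NFAT-driven β-lactamase reporter and co-expressed M1 receptor, stimulated with carbachol (final 1 uM, ~EC50), compound titration, 5 h at 37 °C. CCF4 loaded 1 h at RT; 460/530 nm ratio gave %activity and AC50.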

[4] = Stat Signaling Pathway (AID 446; active = well fitted curve in either direction with a large enough effect, not every such curve was filed as active;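 note: ME-180 cervical cancer cells given 40 pM IL-6 alongside compound; SIE-controlled beta-lactamase reporter measured as 460/530 nm FRET emission ratio; % is set by controls: 0 for no effect and ±100 for the full control effect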)
Outline: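 Screening format detects activators and inhibitors alike: ME-180 SIE-bla cells stimulated at 40 pM IL-6 for 5 hrs with compound, then dual-emission beta-lactamase read at 405 nm excitation.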

[5] = target: Glucocorticoid receptor (Homo sapiens) (UniProt P04150); test: GR-GFP Redistribution (AID 450;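 active = compounds whose dose series gives a full or clear partial fitted curve of increased nuclear translocation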; note: potency is the fitted concentration of half-maximal effect); conditions: U2OS GR-GFP nuclear translocation, laser cytometry, 2 h
Sequence of Glucocorticoid receptor (Homo sapiens) (P04150 whole entry, looked up, the tested form may be a part): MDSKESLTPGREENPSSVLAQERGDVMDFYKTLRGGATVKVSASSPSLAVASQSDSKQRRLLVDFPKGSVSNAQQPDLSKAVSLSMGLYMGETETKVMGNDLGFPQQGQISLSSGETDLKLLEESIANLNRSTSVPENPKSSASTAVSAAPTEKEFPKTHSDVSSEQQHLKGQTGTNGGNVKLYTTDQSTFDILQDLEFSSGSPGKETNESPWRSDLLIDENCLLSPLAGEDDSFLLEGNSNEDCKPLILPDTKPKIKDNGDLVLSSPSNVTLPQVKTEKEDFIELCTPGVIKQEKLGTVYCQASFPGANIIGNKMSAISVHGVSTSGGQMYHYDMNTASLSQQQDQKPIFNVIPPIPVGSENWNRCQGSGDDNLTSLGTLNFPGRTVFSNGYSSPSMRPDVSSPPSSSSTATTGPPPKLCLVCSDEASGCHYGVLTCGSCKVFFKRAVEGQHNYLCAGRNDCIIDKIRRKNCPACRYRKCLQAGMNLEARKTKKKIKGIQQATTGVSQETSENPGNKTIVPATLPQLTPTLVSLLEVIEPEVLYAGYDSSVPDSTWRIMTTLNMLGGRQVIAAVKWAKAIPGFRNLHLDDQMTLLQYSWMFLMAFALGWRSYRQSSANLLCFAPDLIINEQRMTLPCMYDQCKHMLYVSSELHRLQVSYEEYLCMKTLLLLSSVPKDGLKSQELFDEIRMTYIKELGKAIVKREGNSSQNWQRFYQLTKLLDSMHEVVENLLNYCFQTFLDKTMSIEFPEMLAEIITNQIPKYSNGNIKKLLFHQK

[6] = target: Glucocorticoid receptor (Homo sapiens) (UniProt P04150); test: GR-EFC Redistribution (AID 451; calls by dose curve; note: potency is the fitted concentration of half-maximal effect); conditions: CHO-K1 GR-EFC translocation, beta-gal luminescence, 2 h
Outline: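 CHO-K1 cells expressing nuclear EA and GR-ED fragments of b-gal; compounds titrated up to 46 uM final, 2 h at 37 C. GR nuclear translocation read as complemented b-gal luminescence after 1 h RT detection.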

[7] = target: Mitogen-activated protein kinase 10 (Mus musculus) (UniProt Q61831); test: JNK3 AlphaScreen Assay (AID 530; active = well fitted curve in either direction with a large enough effect, not every such curve was filed as active;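 note: kinase came from lysate of stimulated human HepG2 cells; signal reports phosphorylation of biotinylated GST-cJun 1-79 at Ser73 with 10 µM ATP; % is set by controls: 0 for no effect and ±100 for the full control effect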)
Outline: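 qHTS format: compounds tested as titrations against IL-1beta/TNF-alpha-activated HepG2 lysate JNK3 with biotin-GST-cJun substrate and 10 uM ATP at room temperature. Loss of anti-phospho-cJun AlphaScreen signal indicates inhibition.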

[8] = target: 3',5'-cyclic-AMP phosphodiesterase 4B (Homo sapiens) (UniProt Q07343); test: qHTS Assay for Inhibitors of PDE-IV (AID 607; active = well fitted activation curve with a large enough effect in the main read-out, with a control signal flat, not every such curve was filed as active; note: % of control where 0% means no effect)
Sequence of 3',5'-cyclic-AMP phosphodiesterase 4B (Homo sapiens) (Q07343 whole entry, looked up): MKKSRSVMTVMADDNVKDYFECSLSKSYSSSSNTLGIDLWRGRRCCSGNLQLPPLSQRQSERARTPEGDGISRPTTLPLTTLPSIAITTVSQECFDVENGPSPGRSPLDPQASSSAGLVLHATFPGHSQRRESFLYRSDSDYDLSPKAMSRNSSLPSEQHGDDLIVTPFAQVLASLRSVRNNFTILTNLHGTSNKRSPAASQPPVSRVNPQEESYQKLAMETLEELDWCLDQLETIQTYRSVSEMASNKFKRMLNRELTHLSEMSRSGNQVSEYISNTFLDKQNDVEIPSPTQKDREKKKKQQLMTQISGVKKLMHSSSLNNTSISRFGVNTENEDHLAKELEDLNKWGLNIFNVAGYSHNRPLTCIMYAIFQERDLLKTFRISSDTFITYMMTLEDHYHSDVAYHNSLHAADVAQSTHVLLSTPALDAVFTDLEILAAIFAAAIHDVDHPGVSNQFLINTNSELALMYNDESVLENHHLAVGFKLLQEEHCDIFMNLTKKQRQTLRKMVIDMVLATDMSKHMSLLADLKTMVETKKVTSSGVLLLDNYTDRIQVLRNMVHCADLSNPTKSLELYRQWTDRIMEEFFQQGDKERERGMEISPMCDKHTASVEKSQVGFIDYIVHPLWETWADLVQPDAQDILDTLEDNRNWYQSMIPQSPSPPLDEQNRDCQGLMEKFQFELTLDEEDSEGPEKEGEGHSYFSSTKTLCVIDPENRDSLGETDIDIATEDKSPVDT
Outline: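 The readout is membrane depolarisation from a cAMP-sensing CNG channel, detected with a potential dye at ex 535/em 590. Cells were HEK293-derived (endogenous PDE-IV) at 1000 cells/well, titrated up to 22.9 uM final.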

[9] = qHTS Assay for Lipid Storage Modulators (AID 1519; calls by dose curve); conditions: Drosophila S3 cells, BODIPY lipid droplet/cell ratio, laser cytometry, cells loaded with oleic acid
Outline: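 Cells seeded at 5,000 per well were treated with compounds over a concentration series and loaded with oleic acid (400 uM, as added). Lipid droplet fluorescence (488 nm excitation, 500-530 nm channel) was read by laser-scanning cytometry and normalized to 20 uM Triacsin C.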

[10] = target: Ubiquitin carboxyl-terminal hydrolase 1 (Homo sapiens) (UniProt O94782); test: Inhibitors of USP1/UAF1: Pilot qHTS (AID 504865);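 note: rhodamine fluorescence freed from ubiquitin-rhodamine substrate followed over time; top concentration of the series differs between compounds; % is set by controls: 0 for no effect and ±100 for the full control effect; nearly all actives have a fitted effect of over 35% in size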
Sequence of Ubiquitin carboxyl-terminal hydrolase 1 (Homo sapiens) (O94782 whole entry, looked up): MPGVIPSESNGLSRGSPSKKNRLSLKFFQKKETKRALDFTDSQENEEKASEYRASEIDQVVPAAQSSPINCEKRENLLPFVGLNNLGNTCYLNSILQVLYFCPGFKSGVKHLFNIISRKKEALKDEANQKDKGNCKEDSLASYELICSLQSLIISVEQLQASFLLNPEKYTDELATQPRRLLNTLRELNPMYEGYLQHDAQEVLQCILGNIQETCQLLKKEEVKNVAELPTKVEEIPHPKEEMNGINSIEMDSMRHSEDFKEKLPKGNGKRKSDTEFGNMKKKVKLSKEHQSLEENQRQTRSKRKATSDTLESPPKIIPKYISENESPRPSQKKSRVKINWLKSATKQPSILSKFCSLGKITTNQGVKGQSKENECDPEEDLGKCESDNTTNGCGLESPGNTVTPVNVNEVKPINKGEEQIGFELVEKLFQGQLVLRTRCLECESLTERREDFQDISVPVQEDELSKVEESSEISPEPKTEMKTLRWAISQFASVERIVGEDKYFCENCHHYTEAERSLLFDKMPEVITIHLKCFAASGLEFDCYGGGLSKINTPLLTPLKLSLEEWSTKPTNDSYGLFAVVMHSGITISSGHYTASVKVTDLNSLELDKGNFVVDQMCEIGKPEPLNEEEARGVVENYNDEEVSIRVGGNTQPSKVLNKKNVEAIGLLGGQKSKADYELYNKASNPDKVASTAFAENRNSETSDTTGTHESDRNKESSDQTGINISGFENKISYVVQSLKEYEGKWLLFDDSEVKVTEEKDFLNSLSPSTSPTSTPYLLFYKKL
Outline: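 Enzyme-free wells gave the negative control, while test wells held 1nM USP1/UAF1 preincubated with compound for 15 min at room temperature. Ub-Rho at 150nM final started the reaction, and fluorescence at 480/540 nm was recorded kinetically.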

[11] = target: ATP-dependent 6-phosphofructokinase (Trypanosoma brucei brucei) (UniProt O15648); test: qHTS Assay to Find Inhibitors of T. brucei phosphofructokinase: hit validation (AID 492961); note: % is set by controls: 0 for no effect and ±100 for the full control effect
Sequence of ATP-dependent 6-phosphofructokinase (Trypanosoma brucei brucei) (O15648 whole entry, looked up): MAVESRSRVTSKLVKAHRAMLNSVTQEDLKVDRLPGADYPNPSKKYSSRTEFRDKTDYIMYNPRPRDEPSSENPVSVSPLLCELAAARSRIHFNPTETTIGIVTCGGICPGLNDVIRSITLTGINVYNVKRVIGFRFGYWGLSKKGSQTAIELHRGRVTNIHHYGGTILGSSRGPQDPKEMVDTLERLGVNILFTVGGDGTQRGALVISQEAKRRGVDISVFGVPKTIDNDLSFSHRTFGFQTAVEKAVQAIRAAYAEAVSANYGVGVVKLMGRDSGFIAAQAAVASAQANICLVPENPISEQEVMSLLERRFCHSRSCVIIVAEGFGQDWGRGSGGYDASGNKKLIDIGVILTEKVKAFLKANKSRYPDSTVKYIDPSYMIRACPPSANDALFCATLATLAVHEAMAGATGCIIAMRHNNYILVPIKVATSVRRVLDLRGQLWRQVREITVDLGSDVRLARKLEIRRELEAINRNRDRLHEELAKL
Outline: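 Luminescence from ADP-Glo reports ADP generated as T. brucei PFK (1.25 nM) phosphorylates 0.5 mM fructose-6-phosphate using 0.1 mM ATP. Reactions ran 45 min at room temperature, pH 8.0.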

[12] = qHTS profiling for inhibitors of Plasmodium falciparum proliferation (AID 504749); note: nearly all actives have a fitted effect of over 60% in size; note: potency is the fitted concentration of half-maximal effect;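 for activity, negative = inhibition: 0% = DMSO vehicle and full inhibition = artemisinin control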; conditions: P. falciparum in erythrocytes, SYBR Green DNA, 72 h, at 12.8 µM (top of the series)
Outline: (§1)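 Readout was DNA-dye fluorescence from lysed cultures, ex 485/em 535 nm. Parasitized red cells had grown 72 h with compound; data scaled between 0.29 uM artemisinin and DMSO wells and corrected using vehicle-only plates.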

[13] = tested on: C2A; test: as above; conditions: P. falciparum in erythrocytes, SYBR Green DNA, 72 h; series mostly up to 12.8 µM
Outline: as §1

[14] = tested on: CP191; test: as above; conditions: P. falciparum in erythrocytes, SYBR Green DNA, 72 h; series mostly up to 12.8 µM
Outline: as §1

[15] = tested on: CP217; test: as above; conditions: P. falciparum in erythrocytes, SYBR Green DNA, 72 h; series mostly up to 12.8 µM
Outline: as §1

[16] = tested on: CP250; test: as above; conditions: P. falciparum in erythrocytes, SYBR Green DNA, 72 h; series mostly up to 12.8 µM
Outline: as §1

[17] = tested on: CP256; test: as above; conditions: P. falciparum in erythrocytes, SYBR Green DNA, 72 h; series mostly up to 12.8 µM
Outline: as §1

[18] = tested on: FAB9; test: as above; conditions: P. falciparum in erythrocytes, SYBR Green DNA, 72 h; series mostly up to 12.8 µM
Outline: as §1

[19] = tested on: JCK; test: as above; conditions: P. falciparum in erythrocytes, SYBR Green DNA, 72 h; series mostly up to 12.8 µM
Outline: as §1

[20] = tested on: SC27B; test: as above; conditions: P. falciparum in erythrocytes, SYBR Green DNA, 72 h; series mostly up to 12.8 µM
Outline: as §1

[21] = measured here: cell count channel max response
[22] = measured here: lipid channel max response

CCC[C@H]1C[C@H](C(=O)N[C@H]([C@@H]2O[C@H](SC)[C@@H](O)[C@H](O)[C@@H]2O)[C@H](C)O)N(C)C1
-10.9%: max response [9, 22]
-10.3%: max response [9, 21]
inactive: outcome [1] | Potency [2] | activity change, negative = inhibition [3] -5.24% | outcome [4] | Potency [5] > 20.6 µM | Potency [6] > 20.6 µM | Potency [7] | outcome [8] | activity change, negative = inhibition ([9]; at 25.7 µM (top of the series)) 0.0766% | Potency [10]

CC(=O)c1cc2ccccc2oc1=O
-14%: max response [9, 21]
-18.4%: max response [9, 22]
inactive: outcome [1] | activity change, negative = inhibition [3] -3.16% | Potency [5] > 20.6 µM | Potency [6] > 20.6 µM | Potency [7] | outcome [8] | activity change, negative = inhibition ([9]; at 25.7 µM (top of the series)) -3.99% | Potency [10]
active: Potency [2] 0.2 µM

CN1CCN([C@@H](c2ccccc2)c2ccc(Cl)cc2)CC1
-16%: max response [9, 21]
-18.7%: max response [9, 22]
active: Potency [17] 3.55 µM
inactive: outcome [1] | Potency [2] | outcome [4] | Potency [5] > 20.6 µM | Potency [6] > 20.6 µM | Potency [7] | outcome [8] | activity change, negative = inhibition ([9]; at 25.7 µM (top of the series)) -3.4% | outcome [11] | Potency [10] | activity, negative = inhibition ([12]; parasite line A) 1.67% | activity, negative = inhibition ([12]; parasite line B) -12.4% | Potency [13] | Potency [14] | Potency [15] | Potency [16] | Potency [18] | Potency [19] | Potency [20]

C[C@H]1CC[C@@H]2[C@@H](C)[C@H]3[C@H](C[C@H]4[C@@H]5CC=C6C[C@@H](O[C@]7(O[C@H]8O[C@@H](C)[C@@H](O)[C@@H](O)[C@@H]8O)C[C@@H](O[C@@H]8O[C@H](CO)[C@@H](O)[C@H](O)[C@@H]8O)[C@@H](O)[C@H](CO)O7)CC[C@]6(C)[C@H]5CC[C@@]34C)N2C1
-8.96%: max response [9, 21]
-10.1%: max response [9, 22]
inactive: outcome [1] | Potency [2] | outcome [4] | Potency [5] > 20.6 µM | Potency [6] > 20.6 µM | Potency [7] | outcome [8] | activity change, negative = inhibition ([9]; at 25.7 µM (top of the series)) -0.703% | Potency [10]

Cc1ccccc1N1C(=O)c2cc(S(N)(=O)=O)c(Cl)cc2N[C@H]1C
inactive: outcome [1] | Potency [2] | outcome [4] | Potency [5] > 20.6 µM | Potency [6] > 20.6 µM | Potency [7] | outcome [8] | activity change, negative = inhibition ([9]; at 25.7 µM (top of the series)) 0.988% | Potency [10]
-3.66%: max response [9, 22]
-3.14%: max response [9, 21]

C#C[C@@]1(OC(C)=O)CC[C@@H]2[C@@H]3CCC4=C[C@@H](OC(C)=O)CC[C@H]4[C@H]3CC[C@]21C
-9.18%: max response [9, 21] | max response [9, 22]
inactive: outcome [1] | Potency [2] | outcome [4] | Potency [5] > 20.6 µM | Potency [6] > 20.6 µM | Potency [7] | activity change, negative = inhibition ([9]; at 25.7 µM (top of the series)) -2.38% | Potency [10]

NCc1ccccc1CC(=O)N[C@@H]1C(=O)N2C(C(=O)O)=C(CSc3nnnn3CC(=O)O)CS[C@@H]12
-13.9%: max response [9, 22]
inactive: outcome [1] | Potency [2] | outcome [4] | Potency [5] > 20.6 µM | Potency [6] > 20.6 µM | Potency [7] | outcome [8] | activity change, negative = inhibition ([9]; at 25.7 µM (top of the series)) -0.0833% | outcome [11] | activity, negative = inhibition ([12]; parasite line A) 1.91% | activity, negative = inhibition ([12]; parasite line B) -4.65% | Potency [13] | Potency [14] | Potency [15] | Potency [16] | Potency [17] | Potency [18] | Potency [19] | Potency [20]
-14.4%: max response [9, 21]

CC[C@H](C)C(=O)O[C@@H]1C[C@H](C)C=C2C=C[C@H](C)[C@@H](CC[C@H]3C[C@@H](O)CC(=O)O3)[C@H]21
inactive: outcome [1] | Potency [2] | activity change, negative = inhibition [3] 11.4% | Potency [5] > 20.6 µM | Potency [6] > 20.6 µM | Potency [7] | outcome [8] | activity change, negative = inhibition ([9]; at 25.7 µM (top of the series)) -5.83% | Potency [10]
-1.87%: max response [9, 21]
-8.58%: max response [9, 22]

C[C@@H]1C[C@H](OC(=O)c2ccccc2O)CC(C)(C)C1
-8.27%: max response [9, 21]
inactive: outcome [1] | outcome [4] | Potency [5] > 20.6 µM | Potency [6] > 20.6 µM | Potency [7] | outcome [8] | activity change, negative = inhibition ([9]; at 25.7 µM (top of the series)) -2.75% | Potency [10]
-10.7%: max response [9, 22]
active: Potency [2] 12.6 µM

COc1ccc(CNc2ncncc2-c2ccccc2CN(C)C)c(OC)c1
9.69%: max response [9, 21]
19.6%: max response [9, 22]
inactive: outcome [1] | outcome [4] | Potency [5] > 46 µM | Potency [6] > 46 µM | Potency [7] | outcome [8] | activity change, negative = inhibition ([9]; at 57.5 µM (top of the series)) 6.9% | Potency [10]
active: Potency [2] 15.8 µM

C#C[C@@]1(O)CC[C@@H]2[C@@H]3CCC4=CC(=O)CC[C@@H]4[C@H]3CC[C@]21C
inactive: outcome [1] | Potency [2] | activity change, negative = inhibition [3] -7.42% | outcome [4] | Potency [7] | outcome [8] | activity change, negative = inhibition ([9]; at 25.7 µM (top of the series)) -2.83% | Potency [10]
-8.09%: max response [9, 21]
-9.96%: max response [9, 22]

C#C[C@@]1(O)CC[C@@H]2[C@@H]3CCC4=CC(=O)CC[C@@H]4[C@H]3CC[C@]21CC
active: Potency [5] 0.0832 µM
-10.3%: max response [9, 21]
inactive: outcome [1] | Potency [2] | outcome [4] | Potency [6] > 20.6 µM | Potency [7] | outcome [8] | activity change, negative = inhibition ([9]; at 25.7 µM (top of the series)) -1.97% | Potency [10]
-10.4%: max response [9, 22]

NC(=O)N[C@H]1NC(=O)NC1=O
inactive: outcome [1] | Potency [2] | activity change, negative = inhibition [3] -6.77% | Potency [5] > 20.6 µM | Potency [6] > 20.6 µM | activity change, negative = inhibition ([9]; at 25.7 µM (top of the series)) -0.627% | outcome [11] | activity, negative = inhibition ([12]; parasite line A) 2.27% | activity, negative = inhibition ([12]; parasite line B) 16.7% | Potency [13] | Potency [14] | Potency [15] | Potency [16] | Potency [17] | Potency [18] | Potency [19] | Potency [20]
21.8%: max response [9, 21]
17.1%: max response [9, 22]

CC(=O)[C@H]1CC[C@@H]2[C@H]3CC=C4C[C@@H](O)CC[C@]4(C)[C@H]3CC[C@]12C
-11.5%: max response [9, 21]
-15.2%: max response [9, 22]
inactive: outcome [1] | Potency [2] | activity change, negative = inhibition [3] 3.47% | Potency [7] | outcome [8] | activity change, negative = inhibition ([9]; at 25.7 µM (top of the series)) -2.95% | Potency [10]
